Experimental data reported in PubChem BioAssay AID652251 (National Center for Advancing Translational Sciences (NCATS), 2013).
Active and inactive are the calls of the source.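 How the source made its calls: active means lowers cyclin D1 in cells by half at 5 µM or less; inconclusive means half-effect dose above 5 µM but under 10 µM; inactive means half-effect dose of 10 µM or more.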

assay: qHTS for Inhibitors of Ubiquitin-specific Protease USP2a Using CHOP2 as the Reporter: Cyclin D1 Western Blot; details: HCT116 cyclin D1 western blot
Excerpt: Homeostasis of cellular proteins is maintained through a combination of synthesis and degradation. The pathway that accounts for the majority of protein degradation is the ubiquitin-proteasomal pathway. Ubiquitin (Ub) is highly conserved in all cells and the generation of a multi-Ub chain typically targets proteins for degradation by the proteasome. However, ubiquitination is highly reversible and dynamic. Deubiquitination, the reverse process, is catalyzed through the action of enzymes referred to as isopeptidases or deubiquitinating enzymes (DUBs). This group of enzymes is collectively responsible for maintaining adequate pools of free ubiquitin and regulating the ubiquitination status of cellular proteins. The class of DUBs referred to as the ubiquitin-specific proteases (USP) family functions endoproteolytically to cleave Ub chains from a wide range of protein substrates. USP2a deubiquitinates fatty acid synthase (FASN) which has recently been identified as an emerging oncology target. […] To further visualize and quantitate the effect of compounds on cell proliferation, a colony forming or clonogenic assay was performed in 6-well plates using HCT116 cells. […] The colonies were visualized on the Typhoon imager (GE) using Cy5 detection, and quantitated with the associated software. […]
. […] Protein levels were quantified using ImageJ.

SMILES | Potency
Cc1ccc(S(=O)(=O)Nc2cc(C(F)(F)F)ccc2C(=O)Nc2nc(-c3ccccc3)cs2)cc1 | 970 nM (active)
